NPSR antag: antagonists of human neuropeptide S receptor cAMP signaling | CHO-NPSR cells, cAMP TR-FRET, antagonist mode | Potency, µM (doses to about 38.3 µM), for the others: top-dose activity change, negative = inhibition, actives largely listed as inhibitors | hit rate 1% among 220,000 | AID 1461; also: potency is read from the fitted curve at half-maximal effect; nearly all actives have a fitted effect of over 50% in size
HPGD inh: blocks human HPGD enzyme activity | Potency, µM, for the others: at the top dose activity change, negative = inhibition, actives largely listed as inhibitors | purified HPGD, NADH fluorescence kinetic, PGE2 substrate | hit rate 4.3% among 150,000 | P15428; active = well fitted inhibition curve with a large enough effect, not every such curve was filed as active; inconclusive = small, poorly fitted or top-dose-only effect, or another doubt; inactive = no such curve, though single readings can be large or run the other way; also: potency is read from the fitted curve at half-maximal effect
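NADH formation kinetics: reaction with 30 uM PGE2 and 1 mM NAD+ (final), 20 nM enzyme, Tris-HCl pH 8 with Tween 20, after 15 min compound preincubation at room temperature. Fluorescence change, last versus first of five reads.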
ALDH1A1 inh: inhibitors of human aldehyde dehydrogenase 1A1 | P00352 | Purified ALDH1A1, NADH fluorescence, propionaldehyde substrate | Potency, µM (highest dose often 75.3 µM), for inactives: at the top dose activity, negative = inhibition, hits mostly inhibitors | hit rate 7.3% among 220,000 | AID 1030; active = well fitted inhibition curve with a large enough effect, not every such curve was filed as active; inconclusive = small, poorly fitted or top-dose-only effect, or another doubt; inactive = no such curve, though single readings can be large or run the other way;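 also: potency is read from the fitted curve at half-maximal effect; plate controls were no enzyme wells and a reference inhibitor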
Target sequence (P00352 whole entry, looked up): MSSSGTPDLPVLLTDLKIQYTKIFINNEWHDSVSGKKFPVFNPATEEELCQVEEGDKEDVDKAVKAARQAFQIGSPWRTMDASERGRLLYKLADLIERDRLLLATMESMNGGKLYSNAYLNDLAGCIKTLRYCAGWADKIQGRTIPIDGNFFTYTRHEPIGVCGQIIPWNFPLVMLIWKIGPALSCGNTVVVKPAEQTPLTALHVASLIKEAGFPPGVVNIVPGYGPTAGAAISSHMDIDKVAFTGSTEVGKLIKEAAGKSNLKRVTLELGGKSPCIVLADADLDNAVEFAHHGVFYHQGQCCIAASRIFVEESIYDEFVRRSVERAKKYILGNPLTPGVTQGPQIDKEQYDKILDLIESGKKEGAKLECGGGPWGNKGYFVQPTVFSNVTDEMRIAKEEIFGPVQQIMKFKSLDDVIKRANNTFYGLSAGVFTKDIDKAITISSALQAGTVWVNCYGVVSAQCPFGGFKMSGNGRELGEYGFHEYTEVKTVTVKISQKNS
12-hLO inh: inhibitors of human 12-lipoxygenase (ALOX12) | purified 12-hLO, xylenol orange hydroperoxide absorbance | Potency, µM (top dose mostly 57.1 µM), without a hit: at the highest dose activity change, negative = inhibition, hits mostly inhibitors | hit rate 0.12% among 150,000 | AID 1452; also: potency is read from the fitted curve at half-maximal effect; nearly all actives have a fitted effect of over 55% in size
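Xylenol orange chromogenic assay: hydroperoxide from 12hLO oxidises Fe(II), giving red-shifted Fe(III)-XO absorbance. Conditions: 150 nM enzyme, 40 uM arachidonic acid, 25 mM Hepes pH 7.0, 0.01% Triton X-100, 30 min, room temperature.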
IMPase cell inh: cell-permeable inhibitors of inositol monophosphatase (IMPase); inhibition (IP1 accumulation), % at 46.1 µM; CHO-M1 cells, IP1 accumulation, HTRF TR-FRET ratio; 120,000 tested, under 10 active; P97697; active = well fitted curve in the direction sought with a large enough effect in the signal ratio, not every such curve was filed as active; inconclusive = small, poorly fitted or top-dose-only effect, or a change in a side signal; inactive = no such curve, though single readings can be large or run the other way; the % refers to the signal ratio;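 also: cells stimulated with carbachol in lithium chloride buffer; plate controls were DMSO basal wells for no effect and reference inhibitor wells for full effect; higher means more IMPase inhibition seen as more IP1 and lower FRET ratio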
Target sequence (P97697 whole entry, looked up): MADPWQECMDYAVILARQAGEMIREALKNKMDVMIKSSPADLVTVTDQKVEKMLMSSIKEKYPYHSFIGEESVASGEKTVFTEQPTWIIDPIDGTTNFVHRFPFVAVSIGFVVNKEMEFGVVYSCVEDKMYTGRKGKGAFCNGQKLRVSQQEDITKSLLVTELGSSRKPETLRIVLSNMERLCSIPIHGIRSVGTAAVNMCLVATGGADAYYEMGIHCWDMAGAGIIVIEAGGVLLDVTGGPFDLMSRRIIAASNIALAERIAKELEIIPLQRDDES
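Seeded CHO-M1 cells were dosed with compound at up to 46 uM, stimulated with carbachol for 30 min, then lysed in IP-One detection reagents. Higher IP1 lowers the TR-FRET signal.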
IMPase Li cell: cell-permeable IMPase inhibitors with lithium potentiation. CHO-M1 cells, IP1 TR-FRET (IP-One), carbachol + lithium. Potency, µM (doses to about 59.4 µM), for inactives: at the highest dose activity, negative = IMPase inhibition, hits mostly inhibitors. hit rate 0.35% among 210,000;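 also: IP1 builds up when IMPase is blocked and the TR-FRET signal falls; potency is read from the fitted curve at half-maximal effect; plate controls were basal vehicle for no effect and high inhibitor control for full effect; nearly all actives have a fitted effect of over 50% in size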
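Readout is a homogeneous TR-FRET IP1 immunoassay (Ex 320, Em 665 and 620), where raised cytosolic IP1 lowers signal. Cells were CHO-M1 treated 30 min at 37C with test compounds plus a little lithium; AC50 values came from Hill-equation fitting.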
An asterisk follows results filed as active; ? = inconclusive; . = not tested or not shown; [ ] = dose if it differs, or a comment. In the library only some 8.9% were active in any assay of this set; here they are far more common. Unless noted, calls follow the shape of the dose curve; as a rule, active = well fitted curve in the direction sought with a large enough effect; inconclusive = small, poorly fitted or top-dose-only effect, or another doubt; inactive = no such curve, though single readings can be large; an effect the other way counts as inactive or inconclusive. Unless noted, % is scaled to controls: 0 for no effect and ±100 for the full control effect.

SMILES | NPSR antag | HPGD inh | ALDH1A1 inh | 12-hLO inh | IMPase cell inh | IMPase Li cell
CC12CN3CC(C)(CN(C1)C31C(=O)N(Cc3ccccc3)c3ccccc31)C2=O (stereo not drawn) | -13%[46.1 µM] | 4% | 7.9µM* | 0% | -3 | -8%[38.3 µM]
CN(C)C(=O)c1cc(C(=O)c2ccccc2Cl)c[nH]1 | 10% | . | 7.9µM* | . | . | 16%
CC1(C)CC(=O)C(Sc2ccccc2C(=O)O)=C(O)C1 | 16% | -5% | 3% | 0% | . | -2%
N#C/C(=C\c1ccccn1)c1nc2ccccc2s1 | -9% | . | ? | . | . | 20%
C/C=C/C(=O)Nc1nnc(-c2ccccc2C)s1 | 6% | . | 7% | . | . | 10µM*
O=C(Nc1ccccc1N1CCOCC1)C1CCN(S(=O)(=O)c2cccc(C(F)(F)F)c2)CC1 | 7% | -9% | 8% | 2% | . | 0%
CC(C)c1cc(NC(=O)CCl)on1 | -10% | . | 1.6µM* | . | . | 10%
CCN(CC)C(=O)Cn1cc(C(=O)C(=O)NCC2COc3ccccc3O2)c2ccccc21 (stereo not drawn) | -14% | . | ? | . | . | -8%
Cc1ccccc1NS(=O)(=O)c1cc(C(=O)N2CCc3ccccc3C2)ccc1C | ? | -11% | 0% | -13% | 0 | 11%[38.3 µM]
CCN1C(=O)/C(=C/c2cccs2)N(C)C1=S | 4%[46.1 µM] | -22% | ? | ? | 8 | 52%[38.3 µM]
CC1Cc2ccccc2N1S(=O)(=O)c1cnc[nH]1 (stereo not drawn) | 1%[46.1 µM] | -8% | 9% | 0% | -9 | 19%[38.3 µM]
COC(=O)c1c(NC(=O)CN2CCCc3ccccc32)sc(C)c1C | -42% | -12% | 20µM* | -4% | . | 3%
CC[n+]1cc(-c2ccccc2)nc(N2CCOCC2)n1 | -20%[46.1 µM] | -11% | ? | -10% | ? | 0%[38.3 µM]
COc1ccccc1CC(=O)NCC1CCCO1 (stereo not drawn) | -9%[46.1 µM] | 25µM* | -7% | -4% | -2 | -14%[38.3 µM]
CS(=O)(=O)Nc1ccc(C2=NN(C(=O)c3ccco3)C(c3ccccc3)C2)cc1 (stereo not drawn) | -22% | -12% | 16µM* | 0% | . | -6%
O=C(O)c1cc2cc(OCc3ccccc3)ccc2[nH]1 | -7%[46.1 µM] | ? | ? | -3% | -2 | -11%[38.3 µM]
Oc1ccc(N=Cc2ccc(O)c(O)c2)cc1 | -16%[46.1 µM] | 28µM* | 13µM* | -7% | ? | 53%
CCOC(=O)c1cnc(-c2ccccc2)nc1Oc1ccc(OC)cc1 | -48% | . | 11µM* | . | . | 14%
O=C(NC1CCCC1)C(c1cccnc1)N(C(=O)c1csnn1)C1CCCC1 (stereo not drawn) | -6%[46.1 µM] | 5% | ? | 9% | 0 | 6%
CCOC(=O)COc1c(Cl)cc(C2NC(=S)NC(c3ccccc3)=C2C(C)=O)cc1OC (stereo not drawn) | -5% | -4% | ? | -14% | . | 3%
O=C(/C=C/c1ccccc1O)c1ccc(Cl)cc1 | 6% | . | 0% | . | . | 8%
O=C(/C=C/c1ccc(Br)o1)NCc1ccccc1 | -12% | . | 6.3µM* | . | . | -1%
O=C(CSc1ccc(Cl)cc1)c1ccco1 | -14%[46.1 µM] | 25µM* | 13µM* | ? | -1 | 17%[38.3 µM]
COc1cc(NC(=S)Nc2ccc(Br)cc2Cl)c(OC)cc1Cl | -9% | -27% | 28µM* | -5% | 9 | 26%
COc1ccc2ccccc2c1-c1c(OC)ccc2ccccc12 | . | 1% | 9% | . | . | 6%
SMILES | NPSR antag | HPGD inh | ALDH1A1 inh | 12-hLO inh | IMPase cell inh | IMPase Li cell
COc1ccc([N+](=O)[O-])cc1NC(=O)c1ccccc1SC | -25% | . | ? | . | . | 4%
COc1ccccc1-c1cc(=O)c2cc(O)ccc2o1 | . | 16µM* | 17% | -1% | 3 | 17%
CC(=O)C1=C(C)NC(SCC(=O)c2ccc(F)cc2)=C(C#N)C1c1ccco1 (stereo not drawn) | -17%[46.1 µM] | 25µM* | 13µM* | -16% | 19 | 5%[38.3 µM]
Cc1cccc(C)c1C(OCCN(C)C)C1CCCCC1 (stereo not drawn) | -1% | 0% | 1% | -1% | . | 16%
COc1ccc(Nc2nc(Cl)nc(N3CCN(c4ccc(OC)cc4)CC3)n2)cc1 | 50% | . | -2% | . | . | 29%
Cc1ccc(COc2ccsc2C(=O)NN)cc1 | 1% | . | 6.3µM* | . | . | 13%
Cc1ccc(C(=O)NC(N(C)C)C(Cl)(Cl)Cl)cc1 (stereo not drawn) | 13% | . | 4% | . | . | -2%
CSc1cccc(NC(=O)CCc2ccccc2)c1 | -2% | . | 3% | . | . | 8%
OCc1ccc(-c2nn(Cc3ccccc3)c3ccccc23)o1 | -18%[46.1 µM] | ? | ? | -6% | 5 | -6%
COc1ccc(NC(=O)CC2C(=O)N(c3ccc(Cl)cc3)C(=S)N2CCc2ccncc2)cc1 (stereo not drawn) | ? | -10% | -8% | -7% | 8 | 10%[38.3 µM]
CCc1nnc(NC(=O)CSc2nc3[nH]ncc3c(=O)[nH]2)s1 | 13% | . | -14% | . | . | -6%
O=C(CSc1ccc2c(c1)OCCO2)NCC1CCCO1 (stereo not drawn) | 3%[46.1 µM] | 16µM* | ? | 0% | 8 | -13%[38.3 µM]
Cc1ccc(N2C(=O)c3ccccc3C2Nc2ccc(S(=O)(=O)N3CCCCC3)cc2)nc1 (stereo not drawn) | -13%[46.1 µM] | -2% | 14µM* | -1% | 2 | 2%[38.3 µM]
CCOc1ccc(CNC(=S)N/N=C/c2cccnc2)cc1 | 29% | -12% | 12% | -5% | . | -1%
COCC(C)N=C1NN=C(c2cccs2)C(CC(=O)O)S1 (stereo not drawn) | -35% | . | 13µM* | . | . | 3%
COc1ccc(C2c3c(ncn(CCN4CCOCC4)c3=N)Oc3ccc4ccccc4c32)cc1OC (stereo not drawn) | 1µM* | -1% | 5% | -15% | 3 | -1%[38.3 µM]
Cn1c(SCc2nnc(-c3ccccc3)o2)nc2ccccc21 | 9% | . | 13µM* | . | . | -6%
COCCNC(=O)c1ccc(Cn2c(=S)[nH]c3cc4c(cc3c2=O)OCO4)cc1 | -24%[46.1 µM] | 13µM* | -1% | 0% | 1 | -15%[38.3 µM]
CC(C)OC(=O)NC(Nc1ccccc1C(=O)O)(C(F)(F)F)C(F)(F)F | -29% | . | . | . | . | .
O=C(c1ccc(F)cc1)N1CCCCC(Sc2nnnn2-c2ccccc2)C1=O (stereo not drawn) | -23%[46.1 µM] | -17% | 4.5µM* | -3% | 5 | 24%[38.3 µM]
COc1ccc(-c2cc(C3CCN(c4cc(Cl)nc(N)n4)CC3)[nH]n2)cc1 | -21%[46.1 µM] | -15% | 0% | -2% | 10 | 8%[38.3 µM]
